Bioassay records deposited in PubChem BioAssay by National Center for Advancing Translational Sciences (NCATS).
Shown are actives, neighbours in structure and some others; about 8% of the full set was active somewhere.
KB-V1 cytotox: KB-V1 MDR subline cytotoxicity; Potency, µM (highest dose often 46.1 µM), hits mostly cytotoxic; KB-V1 MDR cells viability, CellTiter-Glo, 72 h; actives 3.4% (n = 400,000); AID 1347076; also: % is scaled to controls: 0 for no effect and ±100 for the full control effect; nearly all actives have a fitted effect of over 60% in size
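Following 72 h at 37 degrees C with compound, KB-V1 cell viability was read by CellTiter-Glo luminescence, medium being phenol-red-free DMEM plus 10% FBS; concentration-response parameters came from normalized, curve-fitted qHTS data.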
MCF10A rerep: induces DNA re-replication in MCF 10a normal breast cells; MCF 10A DNA re-replication, Hoechst nuclear intensity, 48 h; Potency, µM (series often up to 46.1 µM), for the others: at the highest dose activity, positive = re-replication, usual class: activators; actives 2.9% (n = 350,000); also: % of control where 0% means no effect; nearly all actives have a fitted effect of over 50% in size
HT1080NT lethal: kills 2HG-producing HT-1080-NT fibrosarcoma cells. HT-1080-NT fibrosarcoma viability, CellTiter-Glo ATP luminescence, 48 h. Potency, µM (top dose mostly 46.1 µM), for inactives: at the top dose activity, negative = less viability, usual class: cytotoxic. actives 1.6% (n = 360,000);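 also: NT is the 2HG producing partner of a matched IDH1 knockdown line; 0% = DMSO-treated cells and -100% = media-only wells without cells; nearly all actives have a fitted effect of over 55% in size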
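Fibrosarcoma NT cells, 750 per well in 5% FBS RPMI, were exposed to compound for 48 hours. Viability: CellTiter-Glo luminescence.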
HT1080 IDH1KD tx: kills HT-1080 cells with IDH1 knockdown; HT-1080 IDH1 knockdown viability, ATP luminescence, 48 h; actives 2% (n = 360,000); AID 686971; Potency, µM (highest dose often 46.1 µM), for the others: top-dose activity, negative = toxicity, usual class: cytotoxic;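 also: 0% = DMSO wells and -100% = cell-free medium wells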
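After a 2 h attachment period, IDH1KD HT-1080 cells took pin-transferred compound for 48 h at 37 °C; ATP-based luminescence after 10 min room-temperature reagent incubation reported viability.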
KB-3-1 tox: KB-3-1 parental cell cytotoxicity; Potency, µM (titrated, usually from 46.1 µM), usual class: cytotoxic; KB-3-1 viability, CellTiter-Glo ATP luminescence, 72 h; AID 1347075; actives 1.4% (n = 400,000); also: % is scaled to controls: 0 for no effect and ±100 for the full control effect; nearly all actives have a fitted effect of over 60% in size
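Parental KB-3-1 adenocarcinoma cells in phenol-red-free DMEM with 10% FBS were pin-treated with compounds at several concentrations, incubated 72 h at 37 °C, and viability read by CellTiter-Glo luminescence; concentration-effect curves were fitted after normalization.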
SW480 rerep: induces DNA re-replication in SW480 colon adenocarcinoma cells; SW480 DNA re-replication, Hoechst DNA content imaging, 48 h; Potency, µM (titrated, usually from 46.1 µM), for the others: top-dose re-replication activation, actives largely listed as activators; actives 1.8% (n = 340,000); AID 624297; also: % of control where 0% means no effect; nearly all actives have a fitted effect of over 55% in size
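Image-based read-out: total Hoechst fluorescence of nuclei (405 nm excitation, 500-530 nm emission), with hits raising the fraction of high-intensity nuclei. SW480 colon cells incubated 48 hr with compounds at 37 C.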
* hit, by the source's call; i = inactive; ? = inconclusive; nt = not tested or not shown; [ ] = another dose, or the depositor's remark. Calls follow the shape of the dose curve; as a rule, active = well fitted curve in the direction sought with a large enough effect; inconclusive = small, poorly fitted or top-dose-only effect, or another doubt; inactive = no such curve, though single readings can be large; an effect the other way counts as inactive or inconclusive. Potency is read from the fitted curve at half-maximal effect.

SMILES	KB-V1 cytotox	MCF10A rerep	HT1080NT lethal	HT1080 IDH1KD tx	KB-3-1 tox	SW480 rerep
O=c1nccc(NCc2ccco2)[nH]1	i	696%[0.0737 µM]	0%	18%	?	-33%
Cc1ccc(NCc2ccccc2-c2nnc(-c3ccccc3Cl)o2)c(C)c1	i	nt	nt	nt	i	nt
CC(OC(=O)c1cc(O)c2ccccc2c1O)C(=O)Nc1ccc(C(N)=O)cc1 (centres undefined)	i	?	16µM*	?	i	14%
O=C(CCN1CCN(C(c2ccccc2)c2ccccc2)CC1)N/N=C/c1ccc(O)cc1	i	-1%	-4%	4%	i	-4%
Cc1ccc(S(=O)(=O)Nc2cccc(-c3ccc4nncn4n3)c2)cc1	16µM*	4.1µM*	4.6µM*	3.3µM*	3.7µM*	2.6µM*
OC(CNCc1cccc(Cl)c1)c1ccccc1 (centres undefined)	?	18%	-24%	-8%	i	?
CCOC(=O)c1cnc2ccc(C)cc2c1Nc1ccc(N2CCOCC2)cc1	i	21µM*	?	?	?	16%
COCCn1c(-c2ccc(-c3ccc([N+](=O)[O-])cc3Br)o2)nc2c1c(=O)[nH]c(=O)n2CC(C)C	7.3µM*	18µM*	?	-16%	i	26%
O=S(=O)(CCSc1ccccn1)c1nc2ccccc2s1	i	?	20µM*	7.9µM*	i	?
CC(C)CN(C(=O)COC(=O)C12CC3CC(CC(O)(C3)C1)C2)c1c(N)n(Cc2ccccc2)c(=O)[nH]c1=O	i	nt	14%	10%	i	nt
COc1ccc(-c2nc(SCC(=O)Nc3ccc4c(c3)OCO4)c(-c3ccccc3)[nH]2)cc1	i	nt	nt	nt	i	nt
CCn1cc2nc(SCc3cccc(C(F)(F)F)c3)n(Cc3ccc(C)cc3)c(=O)c2n1	?	nt	nt	nt	i	nt
O=C(O)c1ccc(Cl)cc1Nc1nc2cc(Cl)ccc2o1	16µM*	21µM*	-11%	-3%	16µM*	5%
COC(=O)N1C(=O)[C@@](c2ccc(OC)cc2)(C(C)C)N1C(=O)OC	i	?	-19%	-14%	i	21µM*
COCCn1c(CCC(=O)Nc2ccc(C)c(Cl)c2)nc2cccnc21	i	nt	nt	nt	i	nt
CCc1ccc(Nc2nnc(SCC(=O)N(C)CC(=O)Nc3ccccc3CC)s2)cc1	?	?	16%	9%	i	6%
Cc1ccc(SCCNC(=O)CN(c2ccccc2)S(=O)(=O)N(C)C)cc1	i	nt	nt	nt	i	nt
CN(Cc1ccccc1)c1nc(-c2ccc([N+](=O)[O-])cc2)nc2ccccc12	i	16%	2%	-3%	i	1%
Cc1ccc(Cn2c(CN3CCC(C(=O)NCc4cccnc4)CC3)cc3ccccc32)cc1	i	nt	nt	nt	i	nt
COc1cccc(/C(O)=C2\C(=O)C(=O)N(c3ccccn3)C2c2cccc(OC)c2OC)c1 (centres undefined)	23µM*	11%	1%	1%	i	-13%
COc1ccc2c(c1)CC(NC(=O)Nc1ccc(Br)c(C)c1)CO2 (centres undefined)	i	nt	nt	nt	i	nt
CCCn1c(CCC(=O)Nc2cc(Cl)c(OC)cc2OC)nc2cccnc21	i	nt	nt	nt	i	nt
Cc1nc(-c2ccccc2)sc1C(=O)NN	i	18µM*	?	?	?	?
N#C/C(=C\c1ccc(OCc2ccccc2)cc1)C(N)=O	i	?	-6%	0%	i	-29%
Cc1ccc(N(CCC#N)C(=O)CCl)cc1C	?	23µM*	9.2µM*	13µM*	?	7.3µM*
COC(=O)CN1C(=O)C(C)(C)c2cc(S(=O)(=O)NCc3ccc(Cl)cc3)ccc21	i	nt	nt	nt	i	nt
